# An excerpt weighted towards active compounds, which were near 3.9% of everything screened.
# BRCA1 expr act – BRCA1 expression activation. MCF7-BRCA1-FFLuc reporter, luminescence, 48 h; response scale: scaled: vehicle 0%, 10 µM genistein 100%. Potency, µM (doses to about 46.1 µM), without a hit: at the top dose activation, hits mostly activators. 1.1% of 380,000 active. AID 624202; also: nearly all actives have a fitted effect of over 80% in size
#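 Reporter cells (MCF7, BRCA1 promoter-firefly luciferase) received library compounds across a concentration series for 48 h. End-point luminescence was measured and concentration-effect curves derived after normalization.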
# VDR inh – blocks the human vitamin D receptor; 0.93% of 400,000 active; Potency, µM, inactives show max response, negative = inhibition, hits mostly inhibitors; VDR-SRC2-3 peptide fluorescence polarization, 2 h; AID 504847; also: % is scaled to controls: 0 for no effect and ±100 for the full control effect
#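 Reagent solutions, kept cold and dark, are dispensed first; compounds are then pinned in at 23 nl, plates briefly spun, and incubated 2 h at ambient temperature. Inhibition of VDR–SRC2-3 peptide binding is read by fluorescence polarization.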
# PLK1 PBD inh – PLK1 (human) polo-box domain binding inhibition; Plk1 PBD binding of FITC phosphopeptide, fluorescence polarization; Potency, µM, for the others: max response, negative = inhibition, usual class: inhibitors; 2.8% of 360,000 active; also: series mostly up to about 57 µM; % is scaled to controls: 0 for no effect and ±100 for the full control effect; nearly all actives have a fitted effect of over 65% in size
# Target sequence (P53350 whole entry, looked up, the tested form may be a part): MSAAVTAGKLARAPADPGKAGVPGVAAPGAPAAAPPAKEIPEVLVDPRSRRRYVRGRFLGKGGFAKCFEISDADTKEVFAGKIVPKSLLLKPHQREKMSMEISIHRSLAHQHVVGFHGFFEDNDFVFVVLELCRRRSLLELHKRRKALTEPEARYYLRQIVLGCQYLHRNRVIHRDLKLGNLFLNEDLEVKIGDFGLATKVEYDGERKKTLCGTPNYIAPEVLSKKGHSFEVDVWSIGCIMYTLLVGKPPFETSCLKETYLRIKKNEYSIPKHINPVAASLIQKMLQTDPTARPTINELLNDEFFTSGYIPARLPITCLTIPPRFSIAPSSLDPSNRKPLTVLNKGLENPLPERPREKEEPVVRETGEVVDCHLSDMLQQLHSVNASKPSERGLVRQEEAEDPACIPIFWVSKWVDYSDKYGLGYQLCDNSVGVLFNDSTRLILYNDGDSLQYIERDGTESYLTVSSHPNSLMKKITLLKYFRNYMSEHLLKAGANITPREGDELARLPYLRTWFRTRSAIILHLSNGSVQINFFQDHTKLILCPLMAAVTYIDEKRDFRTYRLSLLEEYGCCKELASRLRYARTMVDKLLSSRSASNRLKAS
# Tb PFK block – blocks T. brucei phosphofructokinase; O15648; T. brucei PFK, ADP-Glo luminescence; Potency, µM (doses to about 57.5 µM), for inactives: top-dose activity, negative = inhibition, actives largely listed as inhibitors; 0.17% of 330,000 active; AID 485367;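 also: 0% = uninhibited 1x PFK enzyme wells and -100% = no-enzyme wells; nearly all actives have a fitted effect of over 60% in size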
#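 1.25 nM PFK with 0.5 mM F6P and 0.1 mM ATP in 0.1 M TEA pH 8.0, 5 mM MgCl2, incubated 45 min at room temperature; ADP measured by ADP-Glo luminescence; compounds titrated up to 57 uM.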
# * marks the source's active call; other numbers are inactive results; u = inconclusive; x = not tested or not shown; ! = repeats disagree; [ ] = remark or other dose. Calls follow the shape of the dose curve; as a rule, active = well fitted curve in the direction sought with a large enough effect; inconclusive = small, poorly fitted or top-dose-only effect, or another doubt; inactive = no such curve, though single readings can be large; an effect the other way counts as inactive or inconclusive. Potency is read from the fitted curve at half-maximal effect.
SMILES,BRCA1 expr act,VDR inh,PLK1 PBD inh,Tb PFK block
CCN(CC)N=Nc1ccc(C(=O)O)cc1,5.6%,40.5%,4.8%,5.0%
Nc1cccc(-c2nnc3n2CCCCC3)c1,-7.1%,-17.0%,16.8µM*,-5.0%
COC(=O)N1CCCc2cc(S(=O)(=O)N3CCN(c4ccccc4)CC3)ccc21,0.0%,-4.6%,x,x
c1ccc(CSc2nnc(-c3cccnc3)o2)cc1,7.94µM*,0.4%,-7.0%,1.0%
Cc1cc(C=C(C#N)C#N)c(C)n1-c1ccccc1,61.5%,-1.4%,1.0%,0.5%[0.46 µM]
CCN(CC)CCCNc1ccc2ncn3c4ccc(O)cc4c(=O)c1c23,-78.9%,u,10.6µM*,x
Clc1ccc(CNc2ncnc3onc(-c4ccc(Cl)cc4)c23)cc1,-32.7%,0.2%,x,x
COc1cc(/C=C2\C(=O)NN(c3ccccc3)C2=O)cc([N+](=O)[O-])c1O,-1.0%,-29.9%,u,u
O=C(c1ccco1)N1CCN(CCCCN2C(=O)c3ccccc3C2=O)CC1,24.4%,-2.7%,-11.8%,-4.1%
Cc1ccccc1C(=O)OC1OC(=O)C(Cl)=C1Nc1ccc(C(=O)O)cc1 (stereo not given),2.6%,u,3.77µM*,1.3%
COc1ccc2nc(NNC(=O)c3cc(=O)c4ccccc4o3)sc2c1,-38.9%,31.6µM*,-11.8%,4.6%
CCCn1c(=O)c(C(=O)NCc2ccccc2)c(O)c2ccccc21,-43.4%,u,11.9µM*,0.0%
CC(=O)OCCOc1nc(NC(C)C)nc(NC(C)C)n1,-5.3%,u,29.9µM*,1.2%
COC(=O)c1ccc(-n2c(C)cc(C(=O)CCl)c2C)cc1,-75.2%,79.4µM*,u,8.3%
CC1=C[C@@H](O)CC(C)(C)[C@@H]1/C=C/C(C)=C/C=C/C(C)=C/C=C/C=C(C)/C=C/C=C(C)/C=C/C1=C(C)C[C@H](O)CC1(C)C,x,28.2µM*,x,x
O=C(Oc1ccccc1)N1CCCCC1,8.0%,x,-14.5%,x
O=C(Nc1ccc(Oc2ccccc2)nc1)C1CCCCN1Cc1ccco1 (stereo not given),-31.0%,-10.7%,-8.6%,1.3%
O=C(CCN1C(=O)c2ccccc2C1=O)Nc1ccc(S(=O)(=O)N2CCOCC2)cc1,-3.5%,u,23.8µM*,-0.5%
O=C(NCCc1ccccc1)c1ccc(-c2cccnc2)c2ccoc12,7.08µM*,x,-10.4%,x
CC(=O)Nc1ccccc1-c1nc2ccccc2n(CC(=O)c2ccc(C)c(C)c2)c1=O,x,15.4%,x,x
O=C(CSc1nccn1-c1ccc(Cl)cc1)Nc1nc2ccccc2s1,x,-4.9%,x,x
CC(=O)OC1C(=O)N(Cc2ccccc2)C1c1ccc(C)cc1 (stereo not given),-12.2%,-17.1%,26.7µM*,x
CCOc1ccc(CSC(=N)N)cc1Cl,-14.3%,-13.5%,-10.0%,-7.5%
CCOC(=O)c1c(C)oc2ccc(OCc3cc(C(=O)OC)oc3C)cc12,-13.3%,-19.2%,26.7µM*,-1.4%
COc1ccc(CCNc2nc3c(-c4cccc(C)c4)nnn3c3ccccc23)cc1OC,0.0%,-4.1%,x,x
SMILES,BRCA1 expr act,VDR inh,PLK1 PBD inh,Tb PFK block
CCc1nnc(NS(=O)(=O)c2ccc(NC(=S)NC(=O)/C=C/c3ccc(F)cc3)cc2)s1,1.0%,u,16.8µM*,1.6%
O=C(COc1ccccc1-c1nc(-c2ccccc2)no1)Nc1ccccc1[N+](=O)[O-],21.5%,3.2%,x,x
O=C(CCC(=O)Nc1ccccc1)N/N=C/c1ccco1,-11.2%,-19.7%,-17.6%,-2.4%
CCOc1ccc(NC(=O)CN(C)C(=O)C2CC(=O)N(c3cccc(SC)c3)C2)cc1OCC (stereo not given),-4.7%,-12.9%,-3.7%,x
COc1ccccc1NC(=O)c1c(NCc2sccc2C)sc2c1CCCCC2,x,-14.6%,x,x
O=C(CCSc1ccc(Cl)cc1)c1ccco1,-26.7%,u,u,-12.5%
O=c1c2ccccc2nnn1CSc1nnc(-c2cccs2)n1Cc1ccccc1,-1.7%,-18.0%,29.9µM*,1.1%
Cc1nc(SCC(=O)Nc2nsc(-c3ccc(C(C)(C)C)cc3)n2)c2c3c(sc2n1)CCCC3,x,-11.5%,x,x
O=C(NNS(=O)(=O)c1ccccc1[N+](=O)[O-])c1ccc(O)cc1,5.0%,-3.6%,23.8µM*,5.5%
CCCCCCC(=O)OCC(=O)c1ccc2c(c1)NC(=O)CO2,9.1%,-5.4%,9.47µM*,-0.3%
COc1ccc(-c2cc(CNS(=O)(=O)c3ccc(NC(C)=O)cc3)on2)cc1,-7.6%,-21.0%,7.5%,-0.6%
O=C(Nc1ccc(F)cc1)Nc1ccc(N2CCOCC2)c2nonc12,71.9%,-24.0%,-12.7%,0.5%
Cc1ccc(OCc2nc(-c3ccccn3)no2)c(Br)c1,u,1.0%,1.8%,-11.4%
COc1cc(CNc2ncnc3c2ncn3[C@H]2CN(Cc3ccccc3)C[C@@H](COC(C)=O)O2)cc(OC)c1OC,0.0%,x,-7.6%,x
CC(C)C(NC(=O)CCNC(=O)c1ccc(C(C)(C)C)cc1)c1nc2ccccc2[nH]1 (stereo not given),-37.7%,-1.4%,4.0%,-1.2%
CN(C(=O)C1CCC(=O)N(Cc2cccc(F)c2)C1)C1CCCCC1 (stereo not given),7.94µM*,-9.9%,1.9%,-5.3%
CCOC(=O)c1ccc2c(c1)[C@@H]1C=CC[C@@H]1[C@H](c1cccc(OC)c1OC)N2,x,17.4%,x,x
O=C(NCCc1ccccc1)c1cccc(Br)c1,12.6µM*,-13.0%,1.6%,0.4%
CN1N/C(=C\c2ccccc2)N=C2C(=O)N(C)C(=O)N=C21,-53.2%,50.1µM*,x,x
CCOc1ccc(NC(=O)CCn2c(=O)c3cccn3c3cccnc32)cc1,x,6.0%,x,x
Cc1ccc(C(=O)c2ncc[nH]2)cc1,14.1µM*,-8.6%,-1.4%,2.8%
CCOC(=O)C1=C(CN2CCN(c3ccccc3)CC2)NC(=O)NC1c1ccc(C)cc1 (stereo not given),13.5%,-10.8%,x,x
Cc1ccccc1C(=O)Nc1sc(C)c(C)c1C(=O)c1ccccc1,-34.5%,u,21.2µM*,-7.6%
Clc1cccc(N/N=C/c2ccncc2)c1,u,7.6%,-14.0%,-2.9%
O=C(O)c1ccccc1NC(=S)NC(=O)c1sc2ccccc2c1Cl,91.3%,u,11.9µM*,u
COCCCN1C(=O)C(CC(=O)NC2CC2)CC(C(=O)N2CCOCC2)=C1C (stereo not given),0.0%,x,-3.6%,x
COc1ccc(C(C[N+](=O)[O-])C2(c3ccc(OC)c(OC)c3)C(=O)c3ccccc3C2=O)cc1 (stereo not given),-97.9%,31.6µM*,-10.0%,u
CCS(=O)(=O)N1CC(=O)N(c2ccc(C)c(C)c2)C(C)(C(=O)NC2CCCCC2)C1 (stereo not given),x,16.3%,x,x
CCN(CC)c1ccc(S(=O)(=O)Nc2cc(Cl)ccc2Cl)cc1NC(=S)NC(=O)C1CCCC1,-53.5%,-24.2%,9.47µM*,0.0%
COCCCNC(=S)N1CCN(S(=O)(=O)c2ccc(OC)cc2)CC1,-1.1%,-4.9%,21.2µM*,0.3%
